From PubChem BioAssay (NCI)
Compounds without any hit were thinned out: in the full panel of roughly 83,000, 20% have a hit.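 Single-dose data. Exposure time 48 hours. Values below 10 considered active.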 Unmarked numbers belong to inactive results. Activity calls are given as the source filed them.

What was measured:
Experiment in all cases: NCI-60 one-dose screen, 48 h (100 = growth as untreated, 0 = no growth, -100 = all killed)
Details in all cases: 10 µM unless noted
NCI-H23 lung = test system: NCI-H23 lung
NCI-H226 lung = test system: NCI-H226 lung
NCI-H322M lung = test system: NCI-H322M lung
HOP-62 NSCLC = test system: HOP-62 NSCLC
NCI-H460 lung = test system: NCI-H460 lung
HOP-92 NSCLC = test system: HOP-92 NSCLC
NCI-H522 lung = test system: NCI-H522 lung
A549/ATCC NSCLC = test system: A549/ATCC NSCLC
786-0 renal = test system: 786-0 renal
COLO 205 colon = test system: COLO 205 colon
DU-145 prostate = test system: DU-145 prostate
K-562 leukemia = test system: K-562 leukemia
MALME-3M melanoma = test system: MALME-3M melanoma
MDA-MB-231 breast = test system: MDA-MB-231 breast
RXF 393 renal = test system: RXF 393 renal
SF-268 CNS = test system: SF-268 CNS
SF-295 CNS = test system: SF-295 CNS
SF-539 CNS = test system: SF-539 CNS
UACC-257 melanoma = test system: UACC-257 melanoma
M14 melanoma = test system: M14 melanoma

Compound	growth (NCI-H23 lung) [%]	growth (NCI-H226 lung) [%]	growth (NCI-H322M lung) [%]	growth (HOP-62 NSCLC) [%]	growth (NCI-H460 lung) [%]	growth (HOP-92 NSCLC) [%]	growth (NCI-H522 lung) [%]	growth (A549/ATCC NSCLC) [%]	growth (786-0 renal) [%]	growth (COLO 205 colon)	growth (DU-145 prostate) [%]	growth (K-562 leukemia) [%]	growth (MALME-3M melanoma) [%]	growth (MDA-MB-231 breast) [%]	growth (RXF 393 renal) [%]	growth (SF-268 CNS) [%]	growth (SF-295 CNS) [%]	growth (SF-539 CNS)	growth (UACC-257 melanoma) [%]	growth (M14 melanoma) [%]
CCCCCCCCCCCCCCCC(=O)O[C@@H]1[C@@H](O)[C@@H](O)C([C@H](NC(=O)[C@@H]2C[C@@H](CCC)CN2C)[C@H](C)Cl)O[C@@H]1SC (stereo not given in full)	102	91.2	97.8	101	110	118	130	102	91.8	103%	114	100	87.1	110	106	105	104	92%	105	98.9
CN1C(=O)N(C)C2(c3ccccc3)N(CC(=O)Nc3ccccc3O)C(=O)NC12c1ccccc1 (stereo not given)	101	90.7	100	102	106	107	86.2	109	103	110%	110	101	107	101	113	96.5	101	96.4%	125	105
CCCCSc1ccc2nc(-c3ccc(OCCCN=C(N)N)cc3)cn2c1	63.7	72.3	90.7	86.4	43.7	43.1	53.8	83.8	39.4	51.1%	73.4	32.9	23.2	51.2	45.6	50.9	52.7	9.52% (active)	85.7	72.5
CN(Cc1ccccc1)c1nc(Cl)c(C2CC(c3ccc(F)cc3)=NN2C=O)s1 (stereo not given)	84.2	95.9	93.1	107	96.9	89.5	83.3	94.6	93.9	99.7%	104	77.9	105	97	92.9	91.2	92.2	107%	103	92.8
O=C(/C=C/c1ccc([N+](=O)[O-])cc1)c1ccccc1	93.2	85	102	83	105	75.9	70.4	83.3	89.1	87.2%	97.3	44.1	107	102	91.1	92	93.4	92.3%	89.1	92.2
C[C@@H]1O[C@@H](O[C@H]2[C@@H](OC(=O)[C@]34CCC(C)(C)C[C@H]3C3=CC[C@@H]5[C@@]6(C)C[C@H](O)[C@H](O[C@@H]7O[C@H](CO)[C@@H](O)[C@H](O)[C@H]7O)[C@@](C)(CO)[C@@H]6CC[C@@]5(C)[C@]3(C)C[C@H]4O)OC[C@@H](O)[C@@H]2O)[C@H](O)[C@H](O[C@@H]2OC[C@@H](O)[C@H](O[C@@H]3OC[C@](O)(CO)[C@H]3O[C@@H]3OC[C@@H](O)[C@H](O)[C@H]3O)[C@H]2O)[C@H]1O[C@@H]1OC[C@](O)(CO)[C@H]1O	48.7	99.2	56.4	74	110	103	29.8	50.2	46.9	2.01% (active)	78.5	58.2	89.9	74.1	70.7	85.7	62.3	85.5%	56.2	75.9
